High-throughput results deposited in PubChem BioAssay by Broad Institute.
Wnt act = activates Wnt/beta-catenin signaling in a reporter cell assay. activator, plate reader. activation, % at 9.35 µM. hit rate 1.2% among 300,000. AID 743398; in the data active = activation above about 30%, passing the limit was not always enough; inconclusive = no clear call, values can overlap the other calls;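 note: 0% = neutral control wells and 100% = positive control wells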
Env fusion inh = HIV envelope-mediated fusion inhibition; HeLa-JRFL Env/CEM21 cell fusion, luciferase; inhibition, % at 12.3 µM; hit rate 1.1% among 360,000; AID 651610;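 active = mean replicate inhibition score of at least 50 and every replicate individually at or above 50; inconclusive = only one of the two criteria met; inactive = mean below 50 and not all replicates reaching 50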;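 note: 0% = plate neutral controls and 100% = maraviroc near 300 nM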
MITF TRPM1 HTS = increases MITF-driven TRPM1 promoter luciferase signal. SK-MEL-5 TRPM1-promoter luciferase, 24 h; % of positive control, neutral wells = 0. activation, % at 12.5 µM. hit rate 0.75% among 300,000;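 active = mean activation of at least 80% with every replicate also reaching 80%; inconclusive = mean reaches 80% but some replicate falls short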;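 note: 0% = neutral control wells and 100% = parthenolide positive control wells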
esBAF inh = blocks esBAF chromatin remodeling in mouse ES cells. Bmi1-luciferase knock-in reporter, 24 h; 100% = twice the neutral-well signal. reporter increase, % at 12.5 µM. hit rate 2% among 350,000; in the data active = activation above about 40%; inconclusive = no clear call, values can overlap the other calls;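 note: 0% = median of the plate's neutral control wells and 100% = double that signal; a rise in the Bmi1 reporter signal indicates esBAF inhibition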
miR122 inh = blocks miR-122 activity in Huh7 sensor cells | Huh7 miR-122 Renilla luciferase sensor, 48 h; neutral wells = 0, positive control = 100 | activation (reporter increase), % at 12.5 µM | hit rate 0.3% among 340,000;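 active = mean replicate activation score at least 90 and every replicate individually at or above 90; inconclusive = only one of the two criteria met; inactive = neither criterion met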;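 note: higher luciferase means less miR-122 activity so hits act as miR-122 inhibitors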
An asterisk follows results filed as active; i = inactive; u = inconclusive; x = no result shown; [ ] = remark or other dose. This is a sample that favours compounds with a hit; in the whole collection about 3.4% have one here.

SMILES	Wnt act	Env fusion inh	MITF TRPM1 HTS	esBAF inh	miR122 inh
COc1ccc(NC(=O)C#Cc2ccccc2)cc1OC	1	30	x	5	x
CCOc1ccc(N(C)S(=O)(=O)c2cc(-c3cc(C)no3)ccc2C(C)C)cc1	-7	79*	-6	-6	8
O=C1c2ccccc2C2=Nc3ccccc3SC(c3cccc(F)c3)C12 (stereo unspecified)	-10	-103	1	x	246*
Clc1cccc(CNc2ccn3nc(-c4ccc(OCCN5CCOCC5)cc4)cc3n2)c1	-4	14	x	-3	-2
C[C@H]1CN([C@@H](C)CO)C(=O)c2cccc(NC(=O)C3CCCCC3)c2O[C@@H]1CN(C)C(=O)NC1CCCCC1	x	10[16.7 µM]	x	4	15[16.7 µM]
COc1ccc(Cl)cc1N(CC(=O)N(C)C)S(=O)(=O)c1ccc(C)c([N+](=O)[O-])c1	0	-21	-8	-3	101*
Cc1sc2nc3ccc(N4CCCC4)nn3c(=O)c2c1C	5	17	31	52*	-9
CCCC(=O)Nc1ccc2c(c1)C(=O)N(C)[C@@H]1CC[C@@H](CC(=O)Nc3cn(C)nc3C)O[C@H]1CO2	x	x	x	0	25[16.7 µM]
CCCC12CN3CCN(CC(C3)/C1=N\NC(=O)c1ccccc1N)C2	37*	-2	-4	x	-6
C[C@@H]1CN([C@H](C)CO)C(=O)Cc2cc(NC(=O)Cc3ccccc3)ccc2O[C@H]1CN(C)Cc1ccc(Cl)c(Cl)c1	x	18[16.7 µM]	x	-3	-7[16.7 µM]
CC[C@H]1C(c2ccc(F)cc2)=NN(c2ccccc2)[C@@H]1CO	-2	60*	3	1	31
O=C(C1=C(O)C(=O)N(c2nc3ccc(Cl)cc3s2)C1c1ccco1)c1ccco1 (stereo unspecified)	33*	x	-14	u	x
CCN1CCc2c(sc(NC(=O)C3COc4ccccc4O3)c2C(N)=O)C1 (stereo unspecified)	12	-24	86*	26	1
C[C@H]1CNC(=O)c2c(C(=O)N3CCN(C(=O)OC(C)(C)C)CC3)ncn21	-2	72*	x	2	9
COc1ccc(NC(=O)N(C)C[C@@H]2OCCCC[C@@H](C)Oc3ccc(NC(=O)Nc4cccc5ccccc45)cc3C(=O)N([C@H](C)CO)C[C@@H]2C)cc1	x	-5[16.7 µM]	x	-1	9[16.7 µM]
c1ccc(-c2nc(C3CCCCC3)no2)cc1	x	-85	x	33	0
COc1ccc(C(=O)Nc2nc(CC(=O)NCc3ccc(F)cc3)cs2)cc1	11	-7	20	50*	-5
COc1ccc(/C=C/C(=O)c2ccccc2)c(OC)c1	61*	-32	54	x	x
COc1ccc(S(=O)(=O)N2CCCCC2)cc1NC(=O)CCCOc1ccc(C)cc1	-1	71*	-4	0	-2
O=C(c1ccccc1)C(O)(Cc1ccccc1)c1ccccc1 (stereo unspecified)	0	10	-2	-5	168*
Cc1ccc2c(c1)sc[n+]2Cc1ccccc1	28	x	69	54*	7
C[C@@H]1CN([C@@H](C)CO)S(=O)(=O)c2ccc(C#Cc3ccc(F)cc3)cc2O[C@@H]1CN(C)S(=O)(=O)c1ccc(F)cc1	x	30[16.7 µM]	x	-8	31[16.7 µM]
C[C@H](CO)N1C[C@H](C)[C@H](CN(C)C(=O)C2CCC2)Oc2ncc(-c3ccccc3F)cc2C1=O	x	14[16.7 µM]	x	-3	51[16.7 µM]
COc1ccc(S(=O)(=O)N(C)C[C@@H]2OCCCC[C@@H](C)Oc3ccc(NC(=O)NC(C)C)cc3C(=O)N([C@H](C)CO)C[C@H]2C)cc1	x	25[16.7 µM]	x	0	-6[16.7 µM]
N/C(=N\OC(=O)c1cccs1)c1ccc(Cl)cc1	57*	-87	x	14	-1
SMILES	Wnt act	Env fusion inh	MITF TRPM1 HTS	esBAF inh	miR122 inh
COc1ccc(CCNC(=O)[C@@]2(Cc3ccccc3I)c3ccccc3C(=O)N(Cc3ccccc3OC)[C@H]2c2ccc(CO)cc2)cc1	x	8[16.7 µM]	x	x	x
C[C@@H]1CN([C@@H](C)CO)C(=O)Cc2cc(NC(=O)CCN3CCOCC3)ccc2O[C@H]1CN(C)S(C)(=O)=O	x	-8[16.7 µM]	x	-4	2[16.7 µM]
COc1ccccc1OCCNC(=O)c1ccc2c(c1)OCCO2	52*	-58	59	8	x
Cc1ccc(SCc2cn3cccnc3n2)cc1	x	x	62	46*	0
Cc1ccc(OCc2cc(C(=O)NCc3ccc(OC(F)(F)F)cc3)no2)cn1	-3	-7	7	17	x
Cc1cc(C(=O)COC(=O)Cc2c(F)cccc2Cl)c(C)n1C	11	-45	x	78*	-5
CCCC#Cc1cnc2c(c1)C(=O)N([C@@H](C)CO)C[C@H](C)[C@@H](CN(C)S(=O)(=O)c1cn(C)cn1)O2	x	0[16.7 µM]	x	-2	22[16.7 µM]
CSCCC(=O)N1CCCC(CO)(CCCc2ccccc2)C1 (stereo unspecified)	0	-7	x	-8	x
NC(=O)CC(NC(=O)c1ccccc1)c1ccc(N2CCC(Cc3ccccc3)CC2)c([N+](=O)[O-])c1 (stereo unspecified)	4	87*	-13	-15	-4
COc1ccc(OC)c(Cc2nnc(CCC(=O)N3CCCCC3c3nccs3)o2)c1 (stereo unspecified)	40*	-48	57	48*	0
N/C(=N\OC(=O)Cc1cccs1)c1cccc([N+](=O)[O-])c1	5	-27	20	34	7
CN1C(=O)c2cc(NC(=O)c3cccc(Cl)c3)ccc2OC[C@H]2O[C@@H](CC(=O)NC3CCCCC3)CC[C@H]21	x	56*[16.7 µM]	x	14	8[16.7 µM]
CCNC(=O)C[C@H]1CC[C@H]2[C@@H](COC[C@H](O)CN2C(=O)C2CC2)O1	x	x	x	5	6[16.7 µM]
CO[C@H]1CN(C)C(=O)c2cc(NS(C)(=O)=O)ccc2OC[C@@H](C)N(CC2CCCCC2)C[C@H]1C	x	x	x	-2	7[16.7 µM]
O=C(CN1CCOCC1)Nc1ccc(-c2nc3ccccc3[nH]2)cc1	x	-130	84*	x	x
CC(=O)Nc1ccc2c(c1)C(N1CC3CCC(CC3)C1)c1ccccc1-2 (stereo unspecified)	-2	67*	-11	2	1
O=C(CCC1CCCN(C(=O)c2ccncc2)C1)NCc1ccc(F)c(F)c1 (stereo unspecified)	-1	5	1	x	x
CCOC(=O)c1sc(=NC(=O)CCSc2ccccc2)n(C)c1C	26	-25	114*	x	x
Cc1ccc(S(=O)(=O)NCc2ccccc2)cc1C(=O)N1CC(C)CC(C)C1 (stereo unspecified)	-1	25	1	-8	64
CC1(C)CC(=O)C=C(c2cc3ccccc3s2)C1	10	-35	35	19	0
COCCNC(=O)c1sc2nc(-c3ccccc3)cn2c1C	x	7	x	33	-15
O=C(C[C@@H]1CC[C@@H](NC(=O)c2ccc3c(c2)OCO3)[C@H](CO)O1)NC1Cc2ccccc2C1	x	17[16.7 µM]	x	4	-17[16.7 µM]
Oc1ccc(Br)cc1-c1cc(-c2ccc(Cl)cc2)n[nH]1	x	x	-4	x	4
CCOC(=O)c1sc(=NC(=O)c2c(F)cccc2F)n(C)c1C	13	-10	50	54*	2
Cc1noc(C)c1S(=O)(=O)N(C)C[C@@H]1Oc2ccc(NS(=O)(=O)c3cccs3)cc2C(=O)N([C@H](C)CO)C[C@@H]1C	x	x	x	0	10[16.7 µM]
C[C@@H]1CCCCO[C@H](CN(C)S(=O)(=O)c2cn(C)cn2)[C@@H](C)CN([C@@H](C)CO)C(=O)c2cc(NC(=O)C3CCCCC3)ccc2O1	x	-1[16.7 µM]	x	-3	11[16.7 µM]
